We go through 37 compounds from ChEMBL document CHEMBL1157539, “Thousands of chemical starting points for antimalarial lead identification” (Nature, 2010).

One assay has as its system Plasmodium falciparum. In words: GSK_TCMDC: Inhibition of Plasmodium falciparum Dd2 in whole red blood cells, using parasite LDH activity as an index of growth. Test compounds present at 2uM. The format is functional.
`CCOc1cc(C)ccc1C1CCN(CCCCNC(=O)c2ccc(-c3ccc(C(F)(F)F)cn3)cc2)CC1.Cl` returned an Inhibition of 45%. On the same count and under the same terms, as for `CCNC1=NC2=C(CC(C(C)(C)C)CC2)C2(CCC(C(C)(C)C)CC2)S1.Cl` (configuration not stated), the figure is 99%; as for `COc1ccc2nccc([C@@H](O)CN3CCC(NS(=O)(=O)c4cc(Br)c(Br)s4)CC3)c2c1`, 36%. On the same count and under the same terms, to `O=C(Nc1ccccc1F)N(CCCn1ccnc1)Cc1csc(-c2ccc(CNCc3ccccc3)cc2)n1.O=C(O)C(F)(F)F` belongs 26%; to `Br.COc1ccc2c(c1)CCCC2C(C)NCC(O)c1cccc(C(F)(F)F)c1` (configuration not stated), 99%.

In turn, `COc1ccc2nccc([C@@H](O)CN3CCC(NC(=O)C(c4cc5ccccc5o4)N4CCC(Cc5ccccc5)CC4)CC3)c2c1` (some centres not stated) registered an Inhibition of 82%. On the same count and under the same terms, to `CSc1nc2cc3c(cc2n1C(=O)c1ccc(C)cc1)OCCO3` belongs 0%. Same read-out and setting: to `Cl.O=S(=O)(c1ccc(OCc2ccc(Cl)cc2)cc1)c1cc2c(cc1OCc1ccccc1)CCN(CC1CC1)CC2` belongs 0%; to `CN(C)CCN(C)Cc1ccc(-c2ccc(NS(=O)(=O)c3cccc4cccnc34)cc2)cc1.O=C(O)C(F)(F)F`, 16%; to `FC(F)(F)c1cccc(Nc2nc(-c3ccccc3)nc3ncccc23)c1`, 97%. Still for that read-out and setting: to `CCc1ccc2nc(-c3ccc(F)cc3)nc(SCC(=O)Nc3sc(C)c(C)c3C#N)c2c1` belongs 5%; to `Cc1cc(C(=O)Nc2nc(-c3ccccn3)nc3ccsc23)no1`, 90%.

As for `Cc1ccc(-c2noc(=O)n2CC(=O)Nc2ccccc2-c2ccccc2)cc1`, the Inhibition was found to be 86%.

The next assay has as its system HepG2. Nature of the assay: GSK_TCMDC: Percent inhibition of human HepG2 cell line. Test compounds present at 10uM. The format is functional.
The compound `O=C1Nc2cccc3c2C1(CCCN1CCC(c2c[nH]c4cc(C(F)(F)F)ccc24)CC1)CCC3` (configuration not stated) yielded an Inhibition of 91%. As for `COc1cc(OC)cc(-c2nn(-c3ccc([N+](=O)[O-])cc3C#N)c(=S)n2Cc2ccco2)c1`, the Inhibition was 11%.

`COCCNCc1cccc(-c2ccccc2CN(C(=O)c2ccc3c(c2)OCO3)c2ccc(OC)cc2)c1.O=C(O)C(F)(F)F` had an Inhibition of 6%. On the same count and under the same terms, as for `CCCCCCNC(=O)C1Cc2c([nH]c3ccc(Br)cc23)C2(CCN(Cc3ccccc3)CC2)N1` (configuration not stated), the figure is 100%; as for `CC1CN(c2cc(=O)n(Cc3ccc(NC(=O)Nc4ccc(-c5ccccc5)cc4)cc3)cn2)CC(C)N1.O=C(O)C(F)(F)F` (configuration not stated), 0%; as for `O=C(Nc1ccc2c(c1)CCN2C1CCN(Cc2ccc(F)cc2Cl)C1)c1ccco1` (configuration not stated), 4%. Same read-out and setting: to `CCOc1ccc(C(=O)Nc2cc(Br)c3c(c2)CNCC3)cc1C#N.Cl` belongs 17%. The same measure, in the same setting: to `Cc1cc(NC2CCCC2)nc(Nc2ccccc2C)n1` belongs 0%.

Turning to `O=C(NC1CC1)c1cnc(N2CCC(Cc3ccccc3)CC2)c(Cl)c1.O=C(O)C(F)(F)F`, the Inhibition is on record as 10%.

Turning to `CCNc1cc(C(=O)N[C@@H](Cc2ccccc2)[C@H](O)CNC(C)CC(C)C)c(F)c(N2CCCCS2(=O)=O)c1.O=CO` (some centres not stated), the Inhibition is 6%. Compound `COc1ccc(NC(=O)/C=C/c2ccccc2Cl)cc1OCCN1CCC(N2CCCC2)CC1.O=C(O)C(=O)O` showed an Inhibition of 22%. The compound `O=C(Cc1c[nH]cn1)Nc1cccc(-c2ccc(-c3nc4cc(C(F)(F)F)ccc4[nH]3)cc2)c1` had an Inhibition of 10%. Still for that read-out and setting: as for `COC(=O)c1ccc(NC(=O)c2ccc(CCN3CCC(c4nc(COCC(F)(F)F)c(-c5ccc(F)cc5)o4)CC3)cc2)cc1`, the figure is 22%; as for `COc1ccc2nccc([C@@H](O)CN3CCC(NCc4cc5ccc(Cl)cc5[nH]4)CC3)c2c1.O=C(O)C(=O)O`, 30%; as for `O=C(O)C(F)(F)F.OCCN1CCN(Cc2ccc(-c3cccc(-c4nc5ccccc5[nH]4)c3)cc2)CC1`, 32%.

Compound `CN(C)C=Nc1ccc(OCCCCCCOc2ccc(N=CN(C)C)cc2)cc1.Cc1ccc(S(=O)(=O)O)cc1` yielded an Inhibition of 26%.

Compound `CCN(CC)CCNc1ccnc2[nH]c3ccc(C)cc3c12` came in with an Inhibition of 9%. Still for that read-out and setting: as for `CC1(C)N=C(N)N=C(N)N1c1ccccc1.Cl`, the figure is 16%; as for `Cc1cc(N2CCCC2)nc(Nc2ccc(NC(=O)c3cccc(F)c3)cc2)n1`, 39%; as for `CCOc1ccc(-c2nonc2NC(=O)c2cccs2)cc1OCC`, 6%. `O=C(/C=C/c1ccc(Cl)c(Cl)c1)NCCCCCN1CCCN(C(=S)Nc2ccc(Cl)c(Cl)c2)CC1` registered an Inhibition of 16%. The same measure, in the same setting: to `Cc1nc(Nc2ccc(C)c(Cl)c2)c2c(C)noc2n1` belongs 0%; to `COc1ccc(-c2ccc(NC(=O)c3cccc(Cl)c3)c(F)c2)cc1CNC(C)C.O=C(O)C(F)(F)F`, 19%; to `CN(C)CCN(C)Cc1cccc(-c2ccc3c(Nc4ccc(F)cc4Cl)ccnc3c2)c1`, 53%.

What is called Inhibition is the change of the read-out against control, counted positive when it falls. A low value points to a weak effect.
